An excerpt weighted towards active compounds, which were near 3.8% of everything screened.
hDAT+cocaine = modulates human dopamine transporter uptake under cocaine; LLC-PK1 hDAT cells, [14C]-dopamine uptake with cocaine IC80; actives deviate in either direction; B-score at 10 µM; 110,000 tested, 1.3% active; AID 449768; Q01959;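 active = Z score or B-score, a plate-position-corrected score, falls beyond the plate's 99.7% confidence bounds, in either direction; inactive = both scores lie inside the 99.7% bounds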;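 also: scored against the spread of the other compound wells on the same plate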
ERa coact inh = ER-alpha (human) coactivator binding inhibition | P03372 | TR-FRET ER-alpha LBD / SRC-1 peptide, estradiol-bound | inhibition, % at 25.6 µM | 86,000 tested, 1.7% active; in the data active = inhibition above about 50%;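 also: 0% = receptor plus peptide control and 100% = peptide only without receptor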
Target sequence (P03372 whole entry, looked up, the tested form may be a part): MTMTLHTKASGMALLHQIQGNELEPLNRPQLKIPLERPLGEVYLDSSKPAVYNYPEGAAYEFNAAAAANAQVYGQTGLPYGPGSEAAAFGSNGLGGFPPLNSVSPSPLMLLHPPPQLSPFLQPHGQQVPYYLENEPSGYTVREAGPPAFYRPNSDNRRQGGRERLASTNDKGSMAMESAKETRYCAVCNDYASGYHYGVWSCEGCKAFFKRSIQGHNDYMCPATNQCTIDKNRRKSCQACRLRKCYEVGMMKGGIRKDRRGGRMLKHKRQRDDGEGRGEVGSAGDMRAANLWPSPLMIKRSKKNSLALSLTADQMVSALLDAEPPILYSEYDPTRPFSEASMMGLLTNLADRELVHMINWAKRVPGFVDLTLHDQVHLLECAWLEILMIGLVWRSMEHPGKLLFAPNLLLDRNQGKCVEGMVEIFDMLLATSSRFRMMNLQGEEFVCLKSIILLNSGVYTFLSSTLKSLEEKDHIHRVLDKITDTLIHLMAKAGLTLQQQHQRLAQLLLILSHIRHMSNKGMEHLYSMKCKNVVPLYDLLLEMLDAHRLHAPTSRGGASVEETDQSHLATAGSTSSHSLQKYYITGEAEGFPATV
MT1-MMP txn act = activates MT1-MMP transcription; HT1080 MT1-MMP promoter luciferase reporter, luminescence, overnight; hits give high values; activation factor at 10 µM; 86,000 tested, 0.16% active; AID 750;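 active = activation factor of at least 2 for MT1-MMP transcription at 10 µM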
ERb SRC1 inh = ER-beta (human) coactivator binding inhibition | Q92731 | TR-FRET ER-beta LBD / SRC1-Cy5 peptide binding; receptor agonist-loaded with 1 µM estradiol | inhibition, % at 25.6 µM | 86,000 tested, 1.3% active | AID 633;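 active = compounds whose percent inhibition of the receptor-coactivator binding signal exceeds about 50% in the single-dose screen, limit read from the data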;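 also: 0% = receptor plus peptide wells without compound and 100% = peptide-only wells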
ERa SRC1 pot = enhances coactivator binding to human estrogen receptor alpha; P03372; TR-FRET ERalpha-LBD/SRC-Cy5 coactivator binding, 2 h; 100 = basal binding, no effect; coactivator binding (% of control), % at 25.6 µM; 86,000 tested, 1.3% active; AID 639; in the data active = activity above about 200%;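 also: binding measured in presence of low estradiol as agonist stimulus; 0% = peptide alone without receptor and 100% = receptor with peptide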
Active calls of the source: *; · = not tested or not shown; [ ] = remark or other dose.

SMILES	hDAT+cocaine	ERa coact inh	MT1-MMP txn act	ERb SRC1 inh	ERa SRC1 pot
O=C1c2cccc(Cl)c2C(=O)c2c1cccc2N1CCCC1	-1.89	·	·	·	·
COC(=O)c1ccc2c(c1)C(C)(C)C(/C=C/c1ccccc1O)=[N+]2C	-3.58*	·	·	·	·
Cc1ccc(C(=O)Nc2cc(C)c(OCC(=O)N3CCOCC3)c(C)c2)cc1	2.26*	-1.5	·	4.3	96.2
C#CC(CC)(CC)NC(=S)Nc1cccc(C(C)=O)c1	1.65	·	·	·	·
CCOC(=O)Cc1nn(C)c(=O)c2ccccc12	0.248	1.8	1.2	62.8*	97.3
CCC1=C2CC[C@H]3C(=O)N(c4ccccc4)C(=O)[C@H]3[C@H]2[C@@]2(Cc3ccccc3)C(=NCC3CC3)OC(=O)N2C1=O	·	·	1	·	·
CCCc1nc(Nc2nc3ccccc3o2)nc(C)c1C(=O)OCC	0.913	-2.6	0.7	-0.2	116.1
CCC1=C(C)N(CCCC(=O)O)C(=O)NC1c1cccc(Cl)c1Cl (stereo not drawn)	·	·	1.1	·	·
CC1=C(C(=O)OCC(Br)(Br)Br)C(c2cccc3ccccc23)NC(=O)N1CCCC(=O)O (stereo not drawn)	·	·	1.1	·	·
CCN1C(=O)/C(=C2/Sc3ccc(OC)cc3N2C)SC1=Nc1ccc(C(C)=O)cc1	·	36.5	·	30.9	96.0
CCCCn1c(NC(=O)c2ccccc2Cl)c(C#N)c2nc3ccccc3nc21	0.274	8.7	1.1	11.9	68.9
CN1CCN(c2ccccc2NC(=O)c2cc(Br)ccc2Cl)CC1	0.277	82.3*[fluorescence artefact?]	1.1	45.4	18.1
Cn1c(C(=O)NCCN2CCN(Cc3ccccc3)CC2)cc2c(=O)n(C)c3ccccc3c21	3.16*	-3.3	1	-2.6	99.8
CCCCn1c(SCC2CCCO2)nc2cc(S(N)(=O)=O)ccc21 (stereo not drawn)	0.0773	26.0	1.1	1.0	109.4
COC(=O)c1cccc(C23CC4(C2)[C@H](CN(CC2CCCCC2)[C@@H]4c2ccccc2)C3c2ccc(C(F)(F)F)cc2)c1 (stereo partly drawn)	·	·	1	·	·
COc1ccc2c(c1)c(CCNNC(=O)C(C)(C)C)c(C)n2C(=O)c1ccc(Cl)cc1	-0.00443	·	·	·	·
O=C1CC(c2ccco2)CC(O)=C1C=Nc1cc(Cl)ccc1O (stereo not drawn)	-8.54*	52.1*	1.2	48.2	129.9
Cc1ccc(NC(=O)CC2C(=O)NC3CCCCC3N2C(=O)c2ccc(F)cc2)cc1C (stereo not drawn)	0.068	-21.2	1.1	0.7	101.3
O=C1CN=C(Nc2ccccc2Cl)N1Cc1ccc2c(c1)OCO2	1.26	-3.5	1.3	-4.8	113.4
COc1cc2c(cc1NC(=O)CCCN1C(=O)CCC1=O)oc1ccccc12	2.73*	-10.3	1.7	-10.2	116.1
COC(=O)c1ccc(OC(=O)c2ccc(OCc3c(C)noc3C)c(OC)c2)cc1	·	50.8*[fluorescence artefact?]	1.1	48.8	280.0*[fluorescence artefact?]
N=c1c2c(n(Cc3ccc(F)cc3)c3c1CCC3)CCC2	-5.18*	2.6	1.1	4.2	88.1
O=C(COC(=O)c1cccs1)NCc1ccco1	0.266	53.2*[fluorescence artefact?]	1.2	53.0*	77.1
O=C1c2ccsc2SCCN1Cc1ccc(Cl)cc1	0.89	15.5	1	55.9*[fluorescence artefact?]	76.3
CC(C)(C)c1cc(-c2ccco2)c(C#N)c(SCC#N)n1	1.05	20.0	1.1	18.0	117.2
SMILES	hDAT+cocaine	ERa coact inh	MT1-MMP txn act	ERb SRC1 inh	ERa SRC1 pot
CCCCn1c(N)c(-c2nc3ccccc3s2)c2c([N+](=O)[O-])nn(C)c(=O)c21	-0.12	·	·	·	·
CCOC(=O)N1CCN(C(=O)CN(c2cccc(C(F)(F)F)c2)S(C)(=O)=O)CC1	-8.74*	-2.3	1.1	-1.9	127.3
Cc1occc1C(=O)Nc1ccccc1NC(=O)c1ccoc1C	-0.14	57.8*	1.2	54.8*	115.8
CCN(CC)S(=O)(=O)c1cccc(-c2nnc(SCC(=O)NC3CCCCCCC3)n2N)c1	0.77	-0.2	1	1.6	124.8
CCCNC(=O)c1c(NC(=O)C2COc3ccccc3O2)sc2c1CCCC2 (stereo not drawn)	-1.56	19.1	1.4	21.1	110.3
O=C(NCc1ccco1)c1cc2ccc(O)cc2oc1=O	0.391	63.8*	0.7	71.5*	91.2
Cc1cc(C(=O)CSc2nnc(-c3ccccc3)n2Cc2ccc3c(c2)OCO3)c(C)n1C	-0.45	-3.9	1.4	-0.9	133.4
Cc1cc2c(nc1C)CCCN2C[C@@H](C)O/N=C1/[C@H]2CCn3c(=O)n(-c4ccccc4)c(=O)n3[C@H]2[C@H](O)[C@@H]2O[C@H]12	0.211	·	·	·	·
CCc1c(C)nc(SCC(=O)c2cccs2)c(C#N)c1C	-0.754	19.4	1.4	52.9*	137.8
Cc1nc2cc(Nc3nnc(-c4ccccc4)c4ccccc34)ccc2n1C	1.07	·	·	·	·
Cc1ccc(C(=O)NCc2ccco2)cc1Br	2.28	9.1	·	4.6	85.9
CN1CC2(C)CN(C(c3ccccc3)c3ccccc3)CC(C)(C1)C2O (stereo not drawn)	0.0396	44.4	1.1	57.1*	84.3
Cn1c(C(=O)Nc2ccc3c(c2)OCO3)cc2c(=O)n(C)c3ccccc3c21	-0.474	76.8*	0.9	59.5*	66.2
N#Cc1c(N)nc(SC2CCCCC2=O)c(C#N)c1-c1ccco1 (stereo not drawn)	1.12	3.7	1	-8.3	216.8*[fluorescence artefact?]
CCn1c(NN)nc2sc3c(c2c1=O)CCC3	0.156	18.4	1.1	52.2*	46.5
CC(=O)c1ccc(NC(=O)c2cn(-c3ccccc3)nc2-c2ccncc2)cc1	-0.927	·	·	·	·
COCCCNc1oc(COc2ccc(Cl)cc2Cl)nc1C#N	2.15*	10.3	1	1.1	83.8
O=C(CSc1ncnc2c1oc1ccccc12)NCc1ccc(F)cc1	0.549	48.9	1.1	56.9*[fluorescence artefact?]	783.9*[fluorescence artefact?]
CCCC[C@@H]1C[C@H]1C(NC(=O)c1ccccc1)c1ccccc1C(F)(F)F (stereo partly drawn)	·	·	1.2	·	·
O=C(c1ccco1)N1CCN(S(=O)(=O)c2cccc(C(F)(F)F)c2)CC1	-1.75*	·	1	·	·
Cc1ccc(/C=N/Nc2nc(Cl)c(Cl)cc2Cl)s1	-1.3	-0.8	2*	-1.4	96.9
Cc1cc(=O)n2nc(-c3ccc(C(F)(F)F)cc3)sc2n1	-0.473	4.5	1.6	-5.6	106.6
O=C1COc2ccc(C(=O)c3ccccc3)cc2CN1	3.41*	-14.3	·	24.8	101.0
CCN(CC)c1ccc2c(c1)oc(=O)c1c(Cl)cc(=O)oc12	-0.392	-6.2	1	-7.2	308.9*
CCO[C@@H]1OC(C(=O)Nc2ccccc2)=C[C@H](C2CC2)[C@H]1CCCO	0.0249	·	·	·	·
CCc1ccccc1NC(=O)CSc1nc(-c2ccccc2)nn1C(=O)c1cccc([N+](=O)[O-])c1	5.36*	·	·	·	·
Cc1snc2sc(C(=O)c3ccc(Br)cc3)c(N)c12	0.0173	71.0*	1.4	51.9*	139.5
